The supplement of paper PMC7156485
Where a name gives a salt, the structure may show the parent alone. A number with no mark means an inactive call.
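Further: TDF is a line of transformed human dermal fibroblasts of mesenchymal origin.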

The compounds below were run on HCC1569 (assay: H1.0 immunofluorescence intensity relative to DMSO (% of DMSO); higher = stronger H1.0 induction, active = 140 or more). Details: concentration: 10 µM; 24 h.
How it was run: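 Cell number or H1.0 nuclear intensity appears as percent of the plate control, based on the median of replicates. Measurements came from HCC1569 and TDF cells exposed in triplicate to compounds at 10 µM for 24 h at 37 °C, then imaged in six fields per well at ×10. Positional effects were smoothed out of HCC1569 values.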
In the case of `CN1CC(C(=O)NC2(C)OC3(O)C4CCCN4C(=O)C(Cc4ccccc4)N3C2=O)CC2c3cccc4[nH]cc(c34)CC21.CS(=O)(=O)O` (centres undefined) [Dihydroergotamine methanesulfonate], the H1.0 immunofluorescence intensity is reported as 95.5. For `S=C(NC1CCCCC1)N1CCC(c2cnc[nH]2)CC1` [Thioperamide maleate], the H1.0 immunofluorescence intensity was 94.7. Compound `CN1CC(NS(=O)(=O)N(C)C)CC2c3cccc4c3c(cn4C)CC21` (centres undefined) [Mesulergine] has an H1.0 immunofluorescence intensity of 120. `O=C1CSC(c2ccccc2Cl)c2cc(Cl)ccc2N1` (centres undefined) was tested, and the H1.0 immunofluorescence intensity was 115. Compound `COc1ccc2c(c1OC)C(=O)OC2C1c2cc3c(cc2CCN1C)OCO3` (centres undefined) has an H1.0 immunofluorescence intensity of 95.3. Compound `CC=C1CC(C)C(O)(CO)C(=O)OCC2=CCN3CCC(OC1=O)C23` (centres undefined) [Retrorsine] has an H1.0 immunofluorescence intensity of 90.4. For `C[Se]CC(N)C(=O)O.Cl` (centres undefined) [Se-(methyl)selenocysteine hydrochloride], the H1.0 immunofluorescence intensity was 98.1. With `CC(=O)OCC1=CC2C3C(C)(C)C3(OC(=O)Cc3ccccc3)CC(C)C2(O)C2C=C(C)C(=O)C2(O)C1` (centres undefined) [12-Deoxyphorbol 13-phenylacetate 20-acetate] the H1.0 immunofluorescence intensity was 137. `CCCCCCC(=O)CCCCCCC=CCC(O)C(O)C(N)(CO)C(=O)O` (centres undefined) [Myriocin] was tested, and the H1.0 immunofluorescence intensity was 87.9. With `CNC(=O)Oc1ccc2c(c1)C1(C)CCN(C)C1N2C` (single isomer, unassigned; (-)) [(-)-Physostigmine] the H1.0 immunofluorescence intensity was 94.3. `CN(C)C(=O)Oc1cccc([N+](C)(C)C)c1.COS(=O)(=O)[O-]` gave an H1.0 immunofluorescence intensity of 98.3. `C=CCc1cc(OC)c2c(c1)OCO2` [Myristicin] showed an H1.0 immunofluorescence intensity of 81.5. For `COc1ccc(-n2nc(C(F)(F)F)cc2-c2ccc(Cl)cc2)cc1`, the H1.0 immunofluorescence intensity was 90.3. Work on `C[C@]12CC[C@@H](O)C[C@@H]1CC[C@@H]1[C@@H]2CC[C@]2(C)[C@@H](O)CC[C@@H]12` [5alpha-Androstane-3alpha,17beta-diol] yielded an H1.0 immunofluorescence intensity of 88.8. `CN1CC(CNC(=O)OCc2ccccc2)CC2c3cccc4c3c(cn4C)CC21` (centres undefined) [Metergoline] gave an H1.0 immunofluorescence intensity of 120. For `CC(C)Oc1cccnc1N(C)C1CCN(Cc2ccc(I)cc2)CC1` [RBI-257 maleate], the H1.0 immunofluorescence intensity was 102. In the case of `O=[N+]([O-])c1ccc(O[C@@H]2O[C@H](CO)[C@@H](O)[C@H](O)[C@H]2F)c([N+](=O)[O-])c1` [2,4-Dinitrophenyl 2-fluoro-2-deoxy-beta-D-glucopyranoside], the H1.0 immunofluorescence intensity is reported as 93.2. Compound `CCN1CC2(COC)CCC(OC)C34C5CC6C(OC)CC7(OCOC7(C(O)C23)C14)C5C6OC` (centres undefined) [Delcorine] has an H1.0 immunofluorescence intensity of 94.3. In the case of `CCC(C(=O)O)C1OC(C(C)C(O)C(C)C(=O)C(CC)C2OC3(C=CC(O)C4(CCC(C)(C5CCC(O)(CC)C(C)O5)O4)O3)C(C)CC2C)C(C)CC1C` (centres undefined) [Narasin], the H1.0 immunofluorescence intensity is reported as 159 (active). Work on `CC(=O)NCCc1c[nH]c2ccccc12` [N-Acetyltryptamine] yielded an H1.0 immunofluorescence intensity of 94.1. For `CC1CCC2C(C)C3C(CC4C5CCC6CC(O)CCC6(C)C5CCC43C)N2C1` (centres undefined) [Demissidine], the H1.0 immunofluorescence intensity was 92.6. In the case of `CN1C2CCC1CC(OC(=O)C(CO)c1ccccc1)C2` (centres undefined) [Hyoscyamine], the H1.0 immunofluorescence intensity is reported as 94.8. `Cl.NCC(O)c1cc(O)c(O)cc1F` (centres undefined) [6-Fluoronorepinephrine hydrochloride] gave an H1.0 immunofluorescence intensity of 83.2. `CN(C)C(=O)Oc1ccc[n+](C)c1.[Br-]` [Pyridostigmine bromide] showed an H1.0 immunofluorescence intensity of 108. For `CS(=O)(=O)O.Cc1c(C(=O)c2cccc3ccccc23)c2cccc3c2n1C(CN1CCOCC1)CO3` (stereo not drawn) [( R)-(+)-WIN 55,212-2 mesylate], the H1.0 immunofluorescence intensity was 209 (active). `Cl.N[C@@H](CCl)C(=O)O` [beta-Chloro-L-alanine hydrochloride] was tested, and the H1.0 immunofluorescence intensity was 91.9. `COc1cccc2c1cc([N+](=O)[O-])c1c(C(=O)O)cc3c(c12)OCO3` [Aristolochic acid A] showed an H1.0 immunofluorescence intensity of 91.2. Work on `O=C1CCCC2C3CCCN4CCCC(CN12)C34` (centres undefined) [Matrine] yielded an H1.0 immunofluorescence intensity of 94.6. In the case of `CN1Cc2c(ccc3c2OCO3)C2C(O)Cc3cc4c(cc3C21)OCO4` (single isomer, unassigned; (+)) [(+)-Chelidonine], the H1.0 immunofluorescence intensity is reported as 148 (active).
